Consider eleven targets from the supplement of paper PMC12819154, “High-throughput peptide-centric local stability assay extends protein–ligand identification to membrane proteins, tissues and bacteria” (Nature Structural & Molecular Biology, 2025).
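Further: lysate desalted by size exclusion to strip endogenous ATP, peptide intensities built from DIA-NN precursor signals, and peptides missing any value discarded before comparison.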

Sequence of UniProt P78067 (P78067 whole entry): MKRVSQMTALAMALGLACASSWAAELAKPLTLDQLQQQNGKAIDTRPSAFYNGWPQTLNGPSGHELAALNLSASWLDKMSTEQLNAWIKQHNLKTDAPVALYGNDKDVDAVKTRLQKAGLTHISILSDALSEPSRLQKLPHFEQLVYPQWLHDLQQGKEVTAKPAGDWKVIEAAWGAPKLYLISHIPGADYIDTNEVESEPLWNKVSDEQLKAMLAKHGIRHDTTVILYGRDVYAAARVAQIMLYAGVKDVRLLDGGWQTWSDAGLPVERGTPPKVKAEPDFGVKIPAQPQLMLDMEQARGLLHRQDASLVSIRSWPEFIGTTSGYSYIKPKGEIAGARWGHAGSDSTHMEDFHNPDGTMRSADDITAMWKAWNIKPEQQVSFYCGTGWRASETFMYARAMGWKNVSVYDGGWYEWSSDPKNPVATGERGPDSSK
Sequence of UniProt P43329 (P43329 whole entry): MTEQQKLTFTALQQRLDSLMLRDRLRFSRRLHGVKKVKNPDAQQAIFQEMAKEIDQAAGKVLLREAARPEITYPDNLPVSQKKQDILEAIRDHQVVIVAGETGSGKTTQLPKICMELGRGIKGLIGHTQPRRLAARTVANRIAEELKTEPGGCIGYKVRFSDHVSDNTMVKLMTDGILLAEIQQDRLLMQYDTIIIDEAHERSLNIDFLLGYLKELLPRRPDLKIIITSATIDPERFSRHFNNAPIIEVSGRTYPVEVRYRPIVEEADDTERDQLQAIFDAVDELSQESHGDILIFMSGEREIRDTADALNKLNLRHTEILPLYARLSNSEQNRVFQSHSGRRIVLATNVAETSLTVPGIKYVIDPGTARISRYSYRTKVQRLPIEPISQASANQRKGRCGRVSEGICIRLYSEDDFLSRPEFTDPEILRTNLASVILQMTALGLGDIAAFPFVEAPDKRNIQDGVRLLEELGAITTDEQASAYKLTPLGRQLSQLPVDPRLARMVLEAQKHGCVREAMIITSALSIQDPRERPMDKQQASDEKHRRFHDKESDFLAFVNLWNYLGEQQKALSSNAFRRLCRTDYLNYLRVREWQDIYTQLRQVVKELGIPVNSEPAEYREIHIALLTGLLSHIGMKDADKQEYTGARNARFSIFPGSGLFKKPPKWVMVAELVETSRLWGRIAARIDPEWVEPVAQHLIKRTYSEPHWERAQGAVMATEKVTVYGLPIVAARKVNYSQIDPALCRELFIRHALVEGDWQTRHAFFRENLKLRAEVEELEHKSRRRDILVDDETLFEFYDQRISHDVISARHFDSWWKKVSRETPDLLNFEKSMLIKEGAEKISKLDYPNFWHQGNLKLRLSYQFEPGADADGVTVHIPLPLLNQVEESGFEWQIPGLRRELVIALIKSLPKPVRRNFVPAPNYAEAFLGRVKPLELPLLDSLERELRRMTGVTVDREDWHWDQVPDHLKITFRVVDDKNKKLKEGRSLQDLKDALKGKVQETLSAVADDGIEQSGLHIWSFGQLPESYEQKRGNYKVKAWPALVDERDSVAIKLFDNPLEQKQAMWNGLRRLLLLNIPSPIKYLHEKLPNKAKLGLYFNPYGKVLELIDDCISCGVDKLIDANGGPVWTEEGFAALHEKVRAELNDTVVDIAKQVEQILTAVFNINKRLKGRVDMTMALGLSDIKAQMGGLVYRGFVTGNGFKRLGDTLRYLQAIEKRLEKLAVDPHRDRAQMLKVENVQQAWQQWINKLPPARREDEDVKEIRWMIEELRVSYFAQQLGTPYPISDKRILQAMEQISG
Sequence of UniProt P39829 (P39829 whole entry): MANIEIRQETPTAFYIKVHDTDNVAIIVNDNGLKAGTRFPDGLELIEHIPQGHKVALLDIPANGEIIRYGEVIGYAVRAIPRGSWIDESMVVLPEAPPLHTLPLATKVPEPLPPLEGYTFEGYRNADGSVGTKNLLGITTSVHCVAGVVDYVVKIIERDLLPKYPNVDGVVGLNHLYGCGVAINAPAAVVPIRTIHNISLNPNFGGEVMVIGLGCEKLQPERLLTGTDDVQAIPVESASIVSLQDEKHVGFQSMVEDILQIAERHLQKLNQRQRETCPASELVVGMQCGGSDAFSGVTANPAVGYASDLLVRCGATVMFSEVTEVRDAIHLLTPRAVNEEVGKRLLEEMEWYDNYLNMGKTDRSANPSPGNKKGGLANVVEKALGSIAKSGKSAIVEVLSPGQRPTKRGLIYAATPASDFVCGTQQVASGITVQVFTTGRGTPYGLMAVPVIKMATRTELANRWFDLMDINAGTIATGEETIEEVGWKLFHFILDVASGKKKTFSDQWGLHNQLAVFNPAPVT
Sequence of UniProt P0AC84 (P0AC84 whole entry): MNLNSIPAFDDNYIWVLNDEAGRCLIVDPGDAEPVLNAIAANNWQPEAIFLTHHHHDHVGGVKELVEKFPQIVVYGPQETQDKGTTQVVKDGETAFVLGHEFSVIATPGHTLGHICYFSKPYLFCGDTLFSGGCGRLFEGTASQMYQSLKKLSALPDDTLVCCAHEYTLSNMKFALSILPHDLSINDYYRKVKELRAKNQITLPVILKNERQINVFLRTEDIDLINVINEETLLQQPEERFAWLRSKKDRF
Sequence of UniProt P39177 (P39177 whole entry): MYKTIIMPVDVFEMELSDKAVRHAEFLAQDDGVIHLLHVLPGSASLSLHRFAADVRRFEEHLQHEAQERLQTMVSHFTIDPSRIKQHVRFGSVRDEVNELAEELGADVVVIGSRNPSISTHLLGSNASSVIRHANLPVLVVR
Sequence of UniProt P0A698 (P0A698 whole entry): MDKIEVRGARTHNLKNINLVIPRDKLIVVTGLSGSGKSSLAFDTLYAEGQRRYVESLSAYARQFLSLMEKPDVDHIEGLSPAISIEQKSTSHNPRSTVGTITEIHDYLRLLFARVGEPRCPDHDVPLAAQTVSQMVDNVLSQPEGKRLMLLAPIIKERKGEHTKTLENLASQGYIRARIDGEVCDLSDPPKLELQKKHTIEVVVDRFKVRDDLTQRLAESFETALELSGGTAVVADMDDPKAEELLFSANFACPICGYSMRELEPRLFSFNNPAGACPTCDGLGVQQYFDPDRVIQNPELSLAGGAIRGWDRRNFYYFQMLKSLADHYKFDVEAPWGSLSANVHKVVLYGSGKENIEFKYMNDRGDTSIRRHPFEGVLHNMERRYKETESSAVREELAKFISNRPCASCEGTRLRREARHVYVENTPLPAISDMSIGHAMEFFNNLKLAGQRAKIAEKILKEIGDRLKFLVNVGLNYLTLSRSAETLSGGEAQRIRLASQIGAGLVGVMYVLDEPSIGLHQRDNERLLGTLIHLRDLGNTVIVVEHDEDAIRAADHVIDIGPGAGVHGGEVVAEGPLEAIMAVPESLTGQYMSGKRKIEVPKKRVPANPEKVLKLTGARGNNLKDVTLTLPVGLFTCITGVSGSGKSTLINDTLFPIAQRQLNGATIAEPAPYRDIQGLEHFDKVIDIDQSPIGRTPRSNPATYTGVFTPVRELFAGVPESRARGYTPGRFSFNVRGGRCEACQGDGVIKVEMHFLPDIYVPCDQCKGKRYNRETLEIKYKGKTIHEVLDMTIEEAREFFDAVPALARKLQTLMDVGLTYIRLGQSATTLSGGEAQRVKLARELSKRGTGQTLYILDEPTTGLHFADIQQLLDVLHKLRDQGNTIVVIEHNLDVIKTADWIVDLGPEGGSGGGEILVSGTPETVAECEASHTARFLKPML
Sequence of UniProt P21514 (P21514 whole entry): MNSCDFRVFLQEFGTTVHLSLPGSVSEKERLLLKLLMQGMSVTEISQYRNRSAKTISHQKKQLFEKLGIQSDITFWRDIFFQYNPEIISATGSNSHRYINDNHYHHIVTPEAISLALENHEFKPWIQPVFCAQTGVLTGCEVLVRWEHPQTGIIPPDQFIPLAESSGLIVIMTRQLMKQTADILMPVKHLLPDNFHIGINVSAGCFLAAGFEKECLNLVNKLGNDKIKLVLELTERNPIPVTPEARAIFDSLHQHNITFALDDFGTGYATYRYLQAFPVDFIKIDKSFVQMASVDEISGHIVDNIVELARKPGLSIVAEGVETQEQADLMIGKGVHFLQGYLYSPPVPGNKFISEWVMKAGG
Sequence of UniProt P76536 (P76536 whole entry): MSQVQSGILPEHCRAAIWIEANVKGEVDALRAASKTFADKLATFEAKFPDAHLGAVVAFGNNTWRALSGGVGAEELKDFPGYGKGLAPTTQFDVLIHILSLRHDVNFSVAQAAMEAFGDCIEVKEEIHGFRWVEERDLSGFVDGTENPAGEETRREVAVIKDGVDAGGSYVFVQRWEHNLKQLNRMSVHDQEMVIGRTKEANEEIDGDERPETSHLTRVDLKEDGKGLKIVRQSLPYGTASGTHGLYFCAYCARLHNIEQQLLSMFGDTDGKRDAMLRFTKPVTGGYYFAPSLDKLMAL
Sequence of UniProt P39407 (P39407 whole entry): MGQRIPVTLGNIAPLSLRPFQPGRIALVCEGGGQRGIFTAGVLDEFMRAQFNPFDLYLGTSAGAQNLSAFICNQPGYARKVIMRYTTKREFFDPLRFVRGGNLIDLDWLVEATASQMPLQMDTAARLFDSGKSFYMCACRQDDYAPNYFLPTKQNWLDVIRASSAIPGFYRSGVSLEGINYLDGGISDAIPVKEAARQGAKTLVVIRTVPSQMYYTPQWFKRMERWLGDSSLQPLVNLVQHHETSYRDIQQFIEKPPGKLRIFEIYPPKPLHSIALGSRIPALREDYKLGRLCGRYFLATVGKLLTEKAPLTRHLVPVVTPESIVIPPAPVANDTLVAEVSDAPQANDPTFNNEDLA
Sequence of UniProt P00903 (P00903 whole entry): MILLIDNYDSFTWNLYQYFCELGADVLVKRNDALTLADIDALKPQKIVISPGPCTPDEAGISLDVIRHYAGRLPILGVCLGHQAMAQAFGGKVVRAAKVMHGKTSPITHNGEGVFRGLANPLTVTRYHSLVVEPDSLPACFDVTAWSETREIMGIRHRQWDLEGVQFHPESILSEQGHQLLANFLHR

Compound in this experiment: Nc1ncnc2c1ncn2[C@@H]1O[C@H](COP(=O)(O)OP(=O)(O)OP(=O)(O)O)[C@@H](O)[C@H]1O [adenosine 5'-triphosphate]
Nature of the experiment: log2 fold change of tryptic peptide abundance, ligand vs vehicle (limited proteolysis) (log2 ratio); higher = more trypsin-susceptible (destabilized). The conditions noted are these: ligand concentration: 5 mM; sample: E. coli desalted lysate; replicate design: treated before aliquoting. The method, then:
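HT-PELSA: desalted E. coli K-12 BW25113 lysate (with 12 mM MgCl2) incubated with 5 mM ATP (pH 7) or water for 30 min at 25 C, then a 4 min trypsin pulse at 22 C. Peptides were quantified by DIA-MS (4 replicates). Value is the peptide log2 fold change (treated/control); negative = stabilized. Scale: negative = ligand-stabilized region.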
As to “UniProt P76536 (peptide sequence: ALSGGVGAEELK, peptide start residue: 66)”, the log2 fold change is 0.555.
As for “UniProt P39177 (peptide sequence: FEEHLQHEAQER, peptide start residue: 58)”, the log2 fold change was -2.59.
As for “UniProt P21514 (peptide sequence: NPIPVTPEAR, peptide start residue: 237)”, the log2 fold change was -2.06.
As for “UniProt P0AC84 (peptide sequence: QINVFLR, peptide start residue: 212)”, the log2 fold change was 0.46.
For “UniProt P39407 (peptide sequence: EFFDPLR, peptide start residue: 90)”, the log2 fold change was 0.583.
In the case of “UniProt P00903 (peptide sequence: GLANPLTVTR, peptide start residue: 117)”, the log2 fold change is -0.376.
Regarding “UniProt P0A698 (peptide sequence: SSLAFDTLYAEGQRR, peptide start residue: 38)”, the log2 fold change was determined as 2.9.
For “UniProt P43329 (peptide sequence: IAEELKTEPGGCIGYK, peptide start residue: 142)”, the log2 fold change was -2.41.
As for “UniProt P39829 (peptide sequence: SANPSPGNKK, peptide start residue: 364)”, the figure is -0.412; as for “UniProt P78067 (peptide sequence: WGHAGSDSTHMEDFHNPDGTMR, peptide start residue: 340)”, -0.858.
Turning to “UniProt P37773 (peptide sequence: IIAVLEPRSNTMK, peptide start residue: 354)”, the log2 fold change came to 1.55.
